Data: PubChem BioAssay (NCI)
This is part of a sample that, as a whole, favours compounds with a hit. Of some 83,000 tested, about 20% had one in any assay.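 Values shown are percent growth following 48 h exposure of cells in 96-well plates to a single concentration of compound; below 10 was considered active.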 Values without a mark were called inactive. Activity calls are given as the source filed them.

tested on: HL-60(TB) leukemia; experiment: NCI-60 one-dose screen, 48 h (100 = growth as untreated, 0 = no growth, -100 = all killed); details: 10 µM unless noted

| Compound | growth |
| --- | --- |
| O=C(CN1CCN(C(=O)c2ccccc2)CC1)Nc1ccccc1SCc1ccccc1 | 80.5% |
| O=C(Cc1ccc(F)c(F)c1)Nc1cc(C2(C(F)(F)F)CC2)nn1Cc1ccccc1 | 11.9% |
| C[C@@H](Nc1cc(F)cc(F)c1)c1cc(C(=O)N(C)C)cc2c(=O)cc(N3CCOCC3)oc12 | 40.9% |
| Cc1cc[n+](CCCC[n+]2ccc(C)cc2)cc1 | 94.5% |
| NCCCNc1nc2ccccc2c2c(=O)c3cc(F)ccc3sc12 | -28.1% (active) |
| CN1C(=O)N(C)C2C1NN=c1s/c(=C\c3ccccc3F)c(=O)n12 (stereo not given) | -46.5% (active) |
| CSc1nc2c(c(=O)[nH]1)C(c1ccc(Cl)cc1)C1=C(N2)/C(=C/c2ccc(Cl)cc2)CNC1 (stereo not given) | 55.4% |
| BrCCCOc1ccc(Oc2ccc(OCCCBr)cc2)cc1 | 106% |
| CN(Cc1ccccc1)c1ccc(SC#N)cc1 | 17.5% |
| C[C@H]1[C@H]2C3=CC[C@@H]4[C@@]5(C)C/C(=C/c6ccco6)C(=O)C(C)(C)[C@@H]5CC[C@@]4(C)[C@]3(C)CC[C@@]2(C(=O)N2CCOCC2)CC[C@@H]1C | 14.7% |
| O=C1/C(=C/c2ccc(O)cc2)COc2ccc(O)cc21 | 96.2% |
| N/C(=N\C(N)=N\c1nc2ccccc2s1)c1ccnc(Br)c1 | 2.51% (active) |
| CCCc1cc(=O)n2c(C(=O)Nc3cccc(C(=O)OCC)c3)c(C(=O)Nc3ccc(F)cc3)sc2n1 | 73.6% [30 µM] |
| Cc1nc(Nc2ccc(NC(=S)Nc3ccccc3)cc2)nc2nc(Nc3cccc(Cl)c3)[nH]c(=O)c12 | 57.1% |
| COc1ccc(OC)c(/C=C/c2nc(=S)n(-c3ccc(Cl)cc3)[nH]2)c1 | 4.33% (active) |
| Clc1ccc(Nc2ccnc(NCCCNc3ccnc4cc(Cl)ccc34)n2)cc1 | -72.3% (active) |
| CCCCn1sc(=O)n(Cc2ccc(CNC(=O)OCc3ccc4c(Cl)cc(Cl)c(O)c4n3)cc2)c1=O | 67.9% |
| COc1cc2c(c(OC)c1OC)-c1ccc(SC)c(=O)cc1[C@@H](NC1OC(CO)C(O)C(O)C1O)CC2 (stereo not given in full) | -38.6% (active) |
| Cc1nc2cc(O)c(O)cc2cc1Oc1ccc(NC(=O)Nc2ccc(Cl)c(Cl)c2)cc1 | 96.8% |
| COc1cc2nc(-c3ccc(Cl)cc3)cc(OCCCN3CCCCC3)c2cc1OC | 29.6% |

| Compound | growth |
| --- | --- |
| COc1ccc2c(c1)oc1c(C)c3c(c(C)c12)C(=O)N(CCN1CCOCC1)C3=O | 87.6% |
| CCN1C(=O)N(CC)C2C1NN=c1s/c(=C\c3ccc(C(F)(F)F)cc3)c(=O)n12 (stereo not given) | -49.2% (active) |
| CCC(CC)NCCCCCNc1cc(OC)cc2cccnc12 | 110% |
| Cc1ccc(C(=O)/C=C/c2ccccc2)s1 | 97.1% |
| COc1cnc2c(c1)C(=O)c1c-2n(CCCN2CCC(N)CC2)c(=O)c2cc([N+](=O)[O-])ccc12 | 44.3% |
| COC(=O)c1ccc(NC(=O)Nc2ccc(C(=O)OC)cc2)cc1 | 92.8% |
| c1ccc(OCc2nnc(-c3ccc(Oc4ccccc4)cc3)o2)cc1 | 99.6% |
| COC(=O)c1ccc(NC(=O)c2ccc(-c3cccc([N+](=O)[O-])c3)o2)cc1 | 101% |
| O=C1c2ccccc2C(=O)N1c1ccccc1 | 111% |
| COc1ccc(/C(C)=C(\c2ccc(OCCN3CCOCC3)cc2)c2ccc(OC(=O)C3CCCCC3)cc2)cc1 | 126% |
| COc1ccc2c(c1)/C(=C/c1sc(=S)n(Cc3ccco3)c1O)C=N2 | 3.03% (active) |
| Cc1ccc(-c2nn(C)c(=O)c3noc(-c4ccc(C)cc4)c23)cc1 | 29.3% |
| CCN1C(=O)CC(SC2CC(=O)N(CC)C2=O)C1=O (stereo not given) | 79.9% |
| Cc1ccccc1N1C(c2ccccc2)=NNC12C=CC(=O)C=C2Cl (stereo not given) | 82.4% |
| O=C1CCC(c2c(O)cc(O)c3c(=O)c(O)c(-c4ccc(O)c(O)c4)oc23)N1 (stereo not given) | 87% |
| O=C1NC(=Nc2ccc(O)cc2)S/C1=C\c1cccs1 | -4.12% (active) |
| O=C(c1ccccc1)c1ccc(N2C(=O)C3C4c5ccccc5C(/C=C/C(=O)c5ccccn5)(c5ccccc54)C3C2=O)cc1 (stereo not given) | 30% |
| O=C(CCl)N1c2ccccc2Oc2ccc3ccccc3c21 | -0.539% (active) |
| [2H]C([2H])([2H])Oc1cccc(/C=C/C(=O)/C=C(/C=C/c2cccc(OC([2H])([2H])[2H])c2OC([2H])([2H])[2H])OB(F)F)c1OC([2H])([2H])[2H] | 60% |
| COC(=O)c1ccc(NC(N)=NCC(C)(C)COc2ccc(C(F)(F)F)cc2)nc1 | -49% (active) |
